Out of some 140,000 compounds screened, about 860 (0.61%) were called active. Shown is part of a subset that was picked to be rich in actives. Values without a mark were called inactive. Rule as the data show it: active = inhibition above about 25%; inactive = the rest.

The target in the test is E3 ubiquitin-protein ligase RBX1 (Homo sapiens) + Cullin-1 (Homo sapiens) (UniProt P62877+Q13616). Description: blocks human RBX1-Cullin-1 di-ubiquitin formation (AID 1347404). The conditions noted are these: in vitro K48 di-Ub FRET, acceptor:donor ratio, 45 min; at 10 µM; active compounds read high.
Sequence of E3 ubiquitin-protein ligase RBX1 (Homo sapiens) + Cullin-1 (Homo sapiens) (P62877 whole entry, looked up): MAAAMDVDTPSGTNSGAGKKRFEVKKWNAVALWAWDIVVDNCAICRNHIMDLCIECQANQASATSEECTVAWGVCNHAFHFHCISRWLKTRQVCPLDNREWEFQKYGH
Sequence of E3 ubiquitin-protein ligase RBX1 (Homo sapiens) + Cullin-1 (Homo sapiens) (Q13616 whole entry, looked up): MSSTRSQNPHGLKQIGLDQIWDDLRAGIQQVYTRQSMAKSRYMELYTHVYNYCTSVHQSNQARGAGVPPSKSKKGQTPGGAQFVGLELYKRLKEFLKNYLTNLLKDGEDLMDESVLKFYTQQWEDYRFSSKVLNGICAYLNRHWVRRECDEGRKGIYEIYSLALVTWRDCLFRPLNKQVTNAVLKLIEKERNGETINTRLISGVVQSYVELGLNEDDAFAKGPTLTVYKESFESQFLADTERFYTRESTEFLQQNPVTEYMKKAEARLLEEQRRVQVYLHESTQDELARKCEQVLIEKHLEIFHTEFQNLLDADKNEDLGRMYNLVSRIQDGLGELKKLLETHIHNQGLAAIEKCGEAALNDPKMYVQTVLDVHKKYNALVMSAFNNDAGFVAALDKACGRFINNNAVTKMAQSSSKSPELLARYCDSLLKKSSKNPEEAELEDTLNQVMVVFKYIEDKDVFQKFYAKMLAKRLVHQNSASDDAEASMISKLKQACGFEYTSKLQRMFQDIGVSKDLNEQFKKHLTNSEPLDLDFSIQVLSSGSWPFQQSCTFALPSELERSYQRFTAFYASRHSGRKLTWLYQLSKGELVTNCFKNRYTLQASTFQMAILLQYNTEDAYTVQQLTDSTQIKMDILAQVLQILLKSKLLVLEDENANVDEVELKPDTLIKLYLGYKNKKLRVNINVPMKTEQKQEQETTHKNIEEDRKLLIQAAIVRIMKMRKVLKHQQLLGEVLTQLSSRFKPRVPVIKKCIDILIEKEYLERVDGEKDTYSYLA
By inhibition is commonly meant the change of the read-out against control, counted positive when it falls. `CC1CCN(CC(O)COC2CC3CCC2(C)C3(C)C)CC1` (stereo unspecified): the inhibition is 0.492%.

Regarding `Nc1ccc([N+](=O)[O-])cc1OCc1ccccc1`, the inhibition was 6.18%. As to `CCCNC(=O)C1CCN(Cc2ccccc2C)CC1`, the inhibition was 4.05%. Regarding `CN(C)c1ccc(/C=C2\SC(=N)N(c3nccs3)C2=O)cc1`, the inhibition was -5.77%. Under `Cc1ccccc1OC(C)C(=O)Nc1nccs1` (stereo unspecified) stands 0.702%; under `COC(=O)c1ccccc1NC(=O)CCCC(=O)OCC(=O)c1ccc(Br)cc1`, 1.86%. Under `O=C([O-])c1ccc(C[n+]2c3ccccc3n3nc4c(cc32)c2cccc3cccc4c32)cc1` stands -16.8%; under `COCCCNC(=O)c1ccc2c(c1N)C(=O)c1ccccc1C2=O`, 5.03%. The value for `O=C(Nc1ccccc1Cl)c1cc(-c2ccc(Cl)s2)nc2ccccc12` was -7.97%; that for `c1ccc2c(Sc3ncnc4sc5c(c34)CCCC5)c[nH]c2c1` was 0.643%. Consider `CN(C)CCOCCOC(c1ccccc1)c1ccccc1C(F)(F)F` (stereo unspecified), for which the inhibition is 0.845%. Under `CCCCNC(=O)c1nnn(-c2ccccc2)c1C` stands 9.64%; under `O=C(NC(=S)N1CCCC1)c1ccc(Br)o1`, 4.57%.

Consider `CC(=O)Nc1ccc(OC(=O)c2cccc(C)c2)cc1`, for which the inhibition was -0.55%. For `Cc1ccc(OCc2ccc(C(=O)N/N=C/c3sccc3C)cc2)cc1C`, the inhibition is -9.15%. Consider `O=C(Nc1ccc(S(=O)(=O)O)c2ccccc12)c1ccc(C(=O)Nc2ccc(S(=O)(=O)O)c3ccccc23)cc1`, for which the inhibition is 2.57%.

`CCN(CC)C(=O)c1sc(NC(=O)C(Sc2ccccc2)c2ccccc2)c(C#N)c1C` (stereo unspecified): the inhibition is 2.76%. The value for `COCC(=O)N1CCCC(C(=O)c2cccc(C(F)(F)F)c2)C1` (stereo unspecified) was 11%; that for `O=C(COC(=O)c1cc(Cl)c(Cl)cc1C(=O)OCC(=O)c1ccccc1)c1ccccc1` was 7.68%. The value for `Clc1ccccc1CSc1nncn2c1cc1occc12` was 6.61%; that for `Clc1cccc(N2N=C(c3cccs3)CC2c2ccccc2)c1` (stereo unspecified) was -9.66%.

For the compound `COC(=O)c1cccc(COC(=O)c2ccc(NC(C)=O)cc2)c1`, the inhibition was 1.6%. The value for `O=C(OCc1ccccc1)c1ccc(O)c(O)c1` was 43% (active); that for `CCOc1ccc(/C=C2\C(=O)NN(c3ccc(Cl)c(Cl)c3)C2=O)cc1OCC` was 1.02%; that for `COc1cccc(OC/C=C/CN2CCN(C)CC2)c1` was -3.35%. The value for `O=C(C[n+]1c2ccccc2n2nc3c(cc21)c1cccc2cccc3c21)Nc1nc2ccccc2[nH]1` was 93.1% (active). As for `CCN1CCN(c2nc(-c3ccc(OC)cc3)cc(=O)[nH]2)CC1`, the inhibition is 5.84%.

Regarding `N#Cc1c(-c2ccccc2)c(-c2ccccc2)n[nH]c1=O`, the inhibition was 49.7% (active). As for `C/C(=N\O)c1sc2nc3ccccc3n2c1C`, the inhibition was 26.5% (active). The value for `CC1(C)N=C(SCc2ccccc2Cl)c2ccccc2N1` was -9.73%; that for `CCCN1C(=O)/C(=C\c2cn(CC(=O)O)c3ccccc23)C(=O)N(c2ccccc2)C1=S` was 48.9% (active).

With `O=C(Nc1ccccc1O)c1cccc(S(=O)(=O)Nc2ccc(F)cc2)c1`, the inhibition was 1.23%. Under `O=C(O)c1cccc(N2N=C(c3ccc4c5c(cccc35)C(=O)N(c3ccccc3)C4=O)CC2c2ccccc2)c1` (stereo unspecified) stands 44.6% (active); under `CCN(Cc1nccn1C)C(=O)c1ccc(N(C)CC2CCCCN2C)nc1` (stereo unspecified), -0.562%.

As for `N#CC1C(=N)OC2=C(CCC/C2=C/c2ccoc2)C1c1ccoc1` (stereo unspecified), the inhibition was 50.6% (active).

Turning to `COc1ccc2c(c1)CCCN2Cn1nc(COc2ccc(C3CCCCC3)cc2)n(C)c1=S`, the inhibition was 0.371%. The value for `Clc1ccc(-c2cc3ccccc3o2)cc1` was -1.45%; that for `O=C(/C=C/c1ccccc1)Oc1cccc(C(=O)Nc2nc3ccccc3[nH]2)c1` was 14.2%; that for `Cc1noc(C)c1C(=O)CCCCCCCCCCCCCCC(=O)O` was -8.93%.

Turning to `N#Cc1cccc(-c2cccc(-c3ccn[nH]3)c2)c1`, the inhibition is 2.7%. Under `CCn1c2ccccc2c2cc(NS(=O)(=O)c3ccc(Cl)nc3)ccc21` stands -11.1%; under `O=C(O)c1cc2c(s1)C=Cc1ccccc1C2`, 4.96%. For the compound `COc1ccc2c(c1)OC(C)CN(Cc1ccc3cccnc3c1)C2` (stereo unspecified), the inhibition was 1.92%. With `CCOc1cccc(CC(=O)N2CCc3c([nH]c4ccccc34)C2c2ccc(F)cc2)c1OCC` (stereo unspecified), the inhibition is 1.07%. Under `Cc1cc(O)c(C(=O)C2=CSc3nnc(-c4ccccc4)n3N=C2)cc1Cl` stands 2.34%. For the compound `COc1ccc(OC)c(/C=C/C(=O)c2ccc(OC)c(OC)c2)c1`, the inhibition was -2.06%. In the case of `COC(=O)c1cc2ccccc2n1C`, the inhibition was -2.5%. In the case of `COc1cccc(-c2nn3c(-c4cccc(C(F)(F)F)c4)nnc3s2)c1`, the inhibition is -4.15%. The value for `O=C(COc1ccccc1Cl)Nc1nncs1` was 2.7%; that for `N#CC1C(=N)OC2=C(C(=O)CCC2)C1c1ccsc1` (stereo unspecified) was 6.79%.

As to `CC(=O)c1ccc(NC(=O)CCCC(=O)OCC(=O)c2ccc(-c3ccccc3)cc2)cc1`, the inhibition is -6.85%.

On to `CN1CCC2(CC1)CC(=O)NC2=O`, for which the inhibition was -1.86%.

`COc1cccc(OC)c1C(=O)Oc1ccc(Br)cc1Br`: the inhibition was 3.84%. As to `Cc1ccc(-c2csc(NNC(=O)c3ccccc3)n2)cc1`, the inhibition is -5.78%.

On to `O=[N+]([O-])c1ccccc1/C=N/Nc1nc2c(s1)CCCC2`, for which the inhibition is -4.02%. The value for `CCOC(=O)C1(CCOC)CCN(Cc2ccc(C#CCCO)cc2)CC1` was -1.32%; that for `Cc1ccc(CCC(=O)NCc2ccc(Cl)cc2)cc1` was -2.97%. As for `Nc1nc2cccnc2cc1Br`, the inhibition is 1.54%. Under `O=C([C@@H]1C[C@H]1c1ccccc1)N1CCOc2ccc(CN3CCN(c4ncccn4)CC3)cc2C1` stands -2.65%. The value for `N#CC1=C2c3ccccc3CCC2C(c2ccco2)=NC1=O` (stereo unspecified) was 42% (active); that for `Cc1cc(OC(C)C(=O)N2CCN(c3ccccc3)CC2)cc(C)c1Cl` (stereo unspecified) was 12.3%; that for `Cc1scc(Cc2csc(C)c2C)c1C` was -4.02%. With `Clc1ccc(COn2nnc3ccccc32)cc1Cl`, the inhibition is -0.0969%.

For `O=C1C2CCCN2C(=O)N1CCCCN1CCN(c2cccc(C(F)(F)F)c2)CC1` (stereo unspecified), the inhibition is -6.27%. `N#Cc1ccc(-c2nc3cc(C#N)c(C#N)cc3nc2-c2ccccc2)cc1C#N`: the inhibition was 0.0365%. Regarding `Cc1noc(C)c1C(=O)Nc1ccc(C(F)(F)F)cc1`, the inhibition was 1.67%. The value for `CCCCCOc1cccc(OCC(=O)Nc2cccc(OC)c2)c1` was 0.894%; that for `CC(C)NC(=O)Cc1coc2ccc(C(C)(C)C)cc12` was 5.19%. `Cc1cc(C)cc(N2CC(C(=O)N3CCc4ccccc4C3)CC2=O)c1` (stereo unspecified): the inhibition was 6.46%. Under `Cc1ccc(N2C(=O)/C(=C\c3ccc(Cl)cc3)SC2=S)cc1` stands 8.97%; under `Cc1ccc(NC(=O)c2c(N)sc3c2CCC3)c(C)c1`, 43.1% (active); under `NC(=O)c1ccccc1NC(=O)c1ccc(CN2CCCCC2)cc1`, 4.02%. `CCCCCCCCCCCCOc1c(OC)cc(C(=O)O)cc1OC`: the inhibition is 26.5% (active). Under `OCc1ccc(-c2cc(Cl)cc(Cl)c2)o1` stands -5.33%; under `CCc1nccn1CCC(=O)NCc1nc(-c2ccc(NC(=O)c3ccc(COC)o3)cc2)oc1C`, -7.82%.

On to `C=C(C)COc1ccc(NC(C)=O)cc1`, for which the inhibition was -3.18%. The value for `Cc1nc2c(sc3nc4ccccc4nc32)c(=O)[nH]1` was -2.71%. The value for `CCOC(=O)CNc1nc2ccccc2n2c(C)nnc12` was -3.19%; that for `Cc1ccc(N2C(=O)c3ccccc3NC2c2ccc(OCc3ccccc3)cc2)cc1` (stereo unspecified) was 8.59%. In the case of `CCc1ccccc1-c1nc2c(cnn2C)[nH]1`, the inhibition was 5.57%. The value for `CC(C)C1=NN2C(=N)/C(=C/c3cccc(OCc4ccc(F)cc4)c3)C(=O)N=C2S1` was -4.78%.

Consider `O=C(NNc1cc(N2CCCC2)nc(N2CCCC2)n1)c1ccccc1`, for which the inhibition is 31.7% (active). Consider `Nc1scc2c1c(=O)oc1ccccc12`, for which the inhibition is 57% (active).

On to `O=C(NCN1CCN(CNC(=O)c2cccnc2)CC1)c1cccnc1`, for which the inhibition is -0.31%.

Regarding `O=C(OCc1ccc(Br)cc1)c1ccccc1C(=O)c1ccccc1`, the inhibition was 3.15%. `COc1ccc(F)c(-c2nc(CN(C)Cc3nonc3C)c(C)o2)c1`: the inhibition is 3.31%.

`Cc1ccc(-c2c3nnc4ccccc4c3nc3sc4c(=O)[nH]c(C)nc4c23)cc1`: the inhibition was 6.93%. Regarding `Cc1ccc(N=C2S/C(=C\c3cc(Cl)ccc3O)C(=O)N2C)cc1C`, the inhibition was -0.425%.

In the case of `CC(=O)N1N=C(c2ccc(Cl)cc2Cl)CC1c1ccccc1` (stereo unspecified), the inhibition is -1.24%. As to `Cc1[nH]c2ccccc2c1C(c1cccnc1)N1CCN(c2ccc(F)cc2)CC1` (stereo unspecified), the inhibition is 2.08%.

`COc1ccc(C(=O)Nc2ccc3nc(N4CCCCC4)cc(C)c3c2)cc1OC`: the inhibition was -8.5%.

The values above are taken from PubChem BioAssay AID1347404 (Pan Lab, Icahn School of Medicine at Mount Sinai, 2020).
